# Data published in the supplement of paper PMC11417369.
# ± gives the standard deviation of the averaged measurements. Over roughly 25,000 sequences, “ln(normalized median fluorescence intensity)” has its median near 10; the highest 2% begin near 12. This excerpt belongs to a sample that is enriched for the highest values.
# System: PfAP2-G AP2 domain (GST-tagged)
# Experiment: gcPBM binding intensity (ln(normalized median fluorescence intensity)); higher = stronger DNA binding
# Outline: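 GST-fused DNA-binding domains of P. falciparum, expressed in E. coli, were applied at about 25 μg on average for 1 h to an Agilent 4 × 180k array of primer-extended double-stranded 36-bp intergenic genomic probes and negative controls. Binding intensity is the highest Masliner-normalised natural-log median intensity across replicate spots of either probe orientation, measured with Alexa488 anti-GST antibody and a 488 nm scan.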
row,Sequence,gcPBM binding intensity (ln)
1,ATATATATATATATATGTACATATATTTTTATTTAT [XGTACX_site3508],11.2 ± 0.76
2,AATGTACACCCACCCACACACAAACAAATATATATA [CACACA_site5521],11.4 ± 0.92
3,TATAAAATATAAATTTGTACATATAAAATATTTTAT [XGTACX_site7462],10.8 ± 0.53
4,ATCTTTCGTACATGTACACACAGAAAAAAAAAAAAA [CACACA_site2502],11.5 ± 1
5,ATTTTTATTTTTTTTGTGCACATTTTCATTTTCTAT [GTGCAC_site9580],10.54 ± 0.085
6,AAAATTTTTCTTAAAGCATGCACAATTAAGAAGACG [TGCATGCA_site883],10.2 ± 0.13
7,TAACATAAATTTAGGAGTACACTTTTTATACATACA [XGTACX_site4066],11.7 ± 1
8,ATAATAAATAAATAATGTACATATGAAAGAATAAAT [XGTACX_site8355],11.1 ± 0.49
9,TTAATCTTTCCTACATGTACACACAGAAAAAAAAAA [XGTACX_site5213],11.5 ± 1
10,TATAATATAAAAATGAGTACATAGATAATAATATTT [XGTACX_site2376],11.3 ± 0.74
11,TAAAATGAAGGAATATGTACATAAATAAACATATAT [XGTACX_site6266],11.2 ± 0.63
12,TAATATGAAATGTGTACACACGCACCCACAAAAAAA [CACACA_site8949],11.8 ± 0.93
13,GTGTAATATGAAATGTGTACACACGCACACACAAAA [XGTACX_site6180],11.7 ± 1.1
14,AAAAATATAATATAATGTACACAAAAAAAAAAAATC [XGTACX_site1427],11.4 ± 0.71
15,TATGTATATTTTTTTGTGCACATATATATATATATA,10.4 ± 0.35
16,TAAAAATAATATATTTGTACATATGTGTATACATAA [XGTACX_site741],10.7 ± 0.38
17,TATATTTTTTTAAAAAGTACTTTGTATATATATATA [XGTACX_site1300],11.1 ± 0.83
18,TATATTATGACCACCACACACCTATACACATAACAT [CACACA_site7199],11.4 ± 0.91
19,AATTTTTTAAATGTGTGTACATATTATTTAAATAAT [XGTACX_site5967],11.5 ± 0.73
20,ATTTTATCTTTAAACTGTACGTATTAATATGTAGAA [XGTACX_site3077],11.7 ± 1.1
21,TACAGATAAATATACATACATATATATATATATATA [XGTACX_negctrl_site182],9.86 ± 0.42
22,TTAACTTATTTGTAAAGTACATTAATAAAAAGAAAA [XGTACX_site1588],11.1 ± 0.42
23,TACACCAGTTGTGGGAGTACACAAAAAAAGGGAAAA [XGTACX_site6047],11.7 ± 1
24,CATCCACAAATATGTACACACATATATAAATATGTA [CACACA_site7407],11.4 ± 0.93

row,Sequence,gcPBM binding intensity (ln)
1,AATGAATAAATAAACACACACACATATATAAATATG [CACACA_site6160],10.05 ± 0.014
2,ATTGATAAATTAACTAGTACACATATAAATATATTA [XGTACX_site2325],11.3 ± 0.93
3,TCATACATTTTCCTTGCACACATTTATAATTAATGT [CACACA_site614],10.5 ± 0.17
4,TATTTAATTTTTAAATGTACATATAAAATAATATAT [XGTACX_site2422],11.2 ± 0.89
5,ATATATATATATATATGTACATATACACATGTGTGC [XGTACX_site168],11.2 ± 0.55
6,TATACACATATATACACACACATATATAAATAAATA [CACACA_site7579],10 ± 0.23
7,TTTATATATTTTAGGTGTACATAAATTTTTATATAT [XGTACX_site5597],11.7 ± 1.1
8,AATAAATATATATTCACACACAAACATATATATATA [CACACA_site4023],10.1 ± 0.45
9,TAAAACATATATACAAGTACACAAAGGATATATATA [XGTACX_site3710],11.4 ± 0.95
10,ATAGAACAGAAAAGGCGTACAATAATATGTAAACAA [XGTACX_site2828],11.8 ± 1.1
11,GAAATGTGTAGACACGCACACACAAAAAAATATATA [CACACA_site2912],10.2 ± 0.34
12,TTTATACTTTCAAAATGTACATATATATATATATAT [XGTACX_site6241],11.1 ± 0.63
13,AAAGAAGGGAAACACACACACACACCCACAAAAAAA [CACACA_site3766],10.3 ± 0.33
14,AACTTTTAGAAGAACACACACATATAGATTATGACC [CACACA_site6256],10.2 ± 0.014
15,TAAATTTAAAATGACACACACTAAAATTATTTAAGT [CACACA_site4816],10.05 ± 0.021
16,AAATGCGCCATGTGTACACATATATATATATATATA [CACACA_site4649],11.5 ± 0.88
17,TAACTACTAGAAAAAACACACAAAAAGTAAATATAT [CACACA_site2740],10.045 ± 0.007
18,TTATGCATAAAAGGTGGTACTCCGTATATACATTCT [XGTACX_site4354],11.4 ± 0.65
19,AATAAAAATAGGAAATGTACACATATATATATATAT [XGTACX_site1853],11.2 ± 0.59
20,TAATGACAATAAAAATAAATAAATAAAAAAAAAAAA [TGCATGCA_negctrl_site321],9.51 ± 0.59
21,CCCACGTATATTTTGTGTACATAAATAAATAAATAA [XGTACX_site4046],11.6 ± 0.86
22,AACATATTAATGTACACACACCCACGCACAAACAAA [CACACA_site7320],11.5 ± 0.91
23,TTTTTTAATAAATGGTGTACATATTTTTTTTATACT [XGTACX_site8584],11.8 ± 0.87
